37 compounds from PubChem BioAssay (NCATS) can be followed below.

Structures are written as SMILES. Records with an inconclusive call do not appear. Values without a mark were called inactive. Calls of active or inactive are those of the source. The call rests on the fitted dose curve; in most records, active means well fitted inhibition curve with a large enough effect; inconclusive means small, poorly fitted or top-dose-only effect; inactive means flat fitted curve, though single readings scatter.
On the % scale 0 is the no-effect control and ±100 the full control effect.

The target in this experiment is Phospholipid hydroperoxide glutathione peroxidase GPX4 (Homo sapiens) (UniProt P36969). In words: Primary qHTS Assay for Inhibitors of Recombinant Selenoprotein Glutathione Peroxidase 4 (GPX4) (AID 1845192). Further: nearly all actives have a fitted effect of over 65% in size. Conditions: recombinant GPX4, GR-coupled NADPH fluorescence, 15 min; series mostly up to 50 µM; activity change, negative = inhibition: at the top concentration. In a few lines: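 qHTS, GR-coupled: GPX4 200 nM + cpd 30 min RT → GSH 1 mM, NADPH 0.5 mM, GR 100 nM → CHP 0.5 mM start; fluor 340/450 at t0 and t15 min; no-enzyme wells as control.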
Phospholipid hydroperoxide glutathione peroxidase GPX4 (Homo sapiens), sequence (P36969 whole entry, looked up): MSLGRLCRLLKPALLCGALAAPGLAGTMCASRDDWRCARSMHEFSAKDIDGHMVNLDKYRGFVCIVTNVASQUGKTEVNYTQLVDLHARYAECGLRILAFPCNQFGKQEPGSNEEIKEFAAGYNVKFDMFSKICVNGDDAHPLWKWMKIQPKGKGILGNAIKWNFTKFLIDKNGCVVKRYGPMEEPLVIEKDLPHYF
For orientation: qHTS replaces the single test concentration by a dilution series.
In the case of `CC(=O)N[C@@H](Cc1c[nH]c2ccccc12)C(=O)OCc1cc(C(F)(F)F)cc(C(F)(F)F)c1`, the “activity change, negative = inhibition” value is -14.5%. For the compound `CC(=O)[C@H]1CCC2C3CC=C4C[C@@H](OS(=O)(=O)O)CC[C@]4(C)C3CC[C@@]21C` (some centres not stated), the “activity change, negative = inhibition” value was -4.31%. `COc1cc(CNC(=O)CCCCCCC(C)C)ccc1O`: the outcome was inactive. For the compound `CCCCCCC/C=C\CCCCCCCCC(=O)O`, the “activity change, negative = inhibition” value was -21.4%. With `C=CCN1CCc2c(cc(O)c(O)c2Br)[C@@H](c2ccccc2)C1`, the result was inactive. Regarding `CC[C@H](NC(=O)c1c(C)c(-c2ccccc2)nc2ccccc12)c1ccccc1`, the “activity change, negative = inhibition” value is -8.53%.

As for `CC(/C=C/c1cccc(Oc2ccc(F)cc2)c1)N(O)C(N)=O` (configuration not stated), the “activity change, negative = inhibition” value was -4.1%.

Regarding `CCCn1c(=O)c2c(ncn2C)n(CCC)c1=O`, the “activity change, negative = inhibition” value is -10.7%. For the compound `CC(C)C[C@H](NC(=O)[C@H](O)[C@H](N)Cc1ccccc1)C(=O)O`, the result was inactive. On the same count and under the same terms, as for `O=C(O)CCC(=O)N1CCCC1C(=O)O` (configuration not stated), the entry is “inactive”; as for `Cn1c(=O)c2c(nc(/C=C/c3cccc(Cl)c3)n2C)n(C)c1=O`, “inactive”; as for `NC1(C(=O)O)CC1`, “inactive”. On to `Nc1ccc2c3c(cccc13)C(=O)NC2=O`, for which the outcome was inactive.

As to `CCCCCCN(CCCCCC)C(=O)Cc1c(-c2ccc(F)cc2)[nH]c2ccccc12`, the outcome was inactive.

Take `NCCNS(=O)(=O)c1cccc2c(Cl)cccc12`: the outcome was inactive. As for `CCC(=O)N1CCN(C(=O)c2ccccc2)CC1`, the “activity change, negative = inhibition” value was -2.08%. For the compound `C[C@H](NC(=O)/C(C#N)=C/c1ccc(O)c(O)c1)c1ccccc1`, the result was inactive. On the same count and under the same terms, as for `CC(=O)C(C)=O`, the entry is “inactive”. With `CN1CCN(c2nc3cc(C(F)(F)F)ccc3n3cccc23)CC1`, the “activity change, negative = inhibition” value is -13.3%. Consider `CCCCCCC(=O)OC1CC(C)(C)NC(C)(C)C1`, for which the outcome was inactive. Turning to `CCCn1c(=O)c2[nH]c(C3CCCC3)nc2n(CCC)c1=O`, the outcome was inactive. For the compound `COc1cc(N)c(Cl)cc1C(=O)OCCN1CCCCC1`, the outcome was inactive. With `Cc1nc2n(c(=O)c1CCN1CCC(c3noc4cc(F)ccc34)CC1)CCCC2O` (configuration not stated), the “activity change, negative = inhibition” value was -12.6%. With `CCCC[C@@]1(C2CCCC2)Cc2cc(OCC(=O)O)c(Cl)c(Cl)c2C1=O`, the result was inactive.

Regarding `CNCCNS(=O)(=O)c1cccc2cnccc12`, the “activity change, negative = inhibition” value is -14.8%. The same measure, in the same setting: for `Clc1nccc2c1ccc1ccccc12` the value was 0.885%. In the case of `c1ccc2c(c1)CC(N1CCN(c3cccc4c3OCCO4)CC1)C2`, the outcome was inactive.

For the compound `CCCOC(=O)c1c(-c2ccccc2)nc(CC)c(C(=O)SCC)c1CCC`, the outcome was inactive.

Take `CSC(N)=NCCC[C@H](N)C(=O)O`: the result was inactive. Turning to `Fc1ccc(CN(C2=NCCN2)c2c(Cl)cccc2Cl)cc1`, the result was inactive.

With `COCc1nc2c([nH]1)c(=O)n(C)c(=O)n2CC(C)C`, the “activity change, negative = inhibition” value was 0.858%.

For the compound `COc1ccccc1N1CCN(CCCCN2C(=O)c3ccccc3C2=O)CC1`, the outcome was inactive. On to `NC1C=CC=C(C(=O)O)C1` (configuration not stated), for which the “activity change, negative = inhibition” value is 4.59%. Turning to `Cc1nc2c(OCc3ccccc3)cccn2c1CC#N`, the “activity change, negative = inhibition” value was 3.17%.

Consider `Cc1cccc(C2CN(C)CCc3c2cc(O)c(O)c3Cl)c1` (configuration not stated), for which the “activity change, negative = inhibition” value is -6.16%.

On to `O=c1[nH]c(=S)[nH]c(-c2ccccc2)c1Cc1c(O)ccc2ccccc12`, for which the “activity change, negative = inhibition” value was -0.443%.

For the compound `N=C(N)c1ccc(OCCCCCOc2ccc(C(=N)N)cc2)cc1` (tested in a mixture with another compound), the result was inactive.
